Here are results for 38 compounds from PubChem BioAssay (NCI).

This is part of a sample that, as a whole, favours compounds with a hit. Of some 83,000 tested, about 20% had one in any assay.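 Assay: single dose, 48 h. Readout: percent growth (0 = no net growth; negative = cell death). Active: <10.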 Values without a mark were called inactive. Active and inactive are the calls of the source.

The subject of this assay is HL-60(TB) leukemia. Description: NCI-60 one-dose screen, 48 h (100 = growth as untreated, 0 = no growth, -100 = all killed). The note with it: 10 µM unless noted.

As to `CCN1CCC[C@H]1c1cc(O)c2c(c1OC)C[C@H]1C[C@H]3[C@H](N)C(=O)C(C(N)=O)=C(O)[C@@]3(O)C(=O)C1=C2O`, the growth was -49.2% (active).
In the case of `CN(C)c1ccc(/C=C2\C=C(c3nc4ccccc4s3)OC2=O)cc1`, the growth is 94.8%.
As to `COc1ccc(-c2cc(-c3cccnc3)nc3sc4c(=O)n(-c5ccc(C)cc5)cnc4c23)cc1OC`, the growth is 107%.
As for `COc1cnc2c(c1)C(=O)c1c-2n(CCCN2CCC(O)CC2)c(=O)c2cc(F)ccc12`, the growth was -8.3% (active).
`O=C(c1ccccc1)C(CCc1ccccn1)CCc1ccccn1`: the growth was 107%.
As for `COc1cccc(/C=C/C(=O)c2cc3c(N)c(C(=O)Nc4cccc5ccccc45)sc3nc2C)c1`, the growth is 3.98% (active).
As to `COc1ccc(/C=C2\Cc3c(Br)cccc3C2=O)c(OC)c1`, the growth is 89.2%.
Turning to `COc1ccc(-c2nc3c(ncc4ccc(=O)[nH]c43)s2)cc1`, the growth is 80.1%.
As to `NS(=O)(=O)c1ccc(CN=C2NC(=O)S/C2=C\c2ccc(Br)cc2)cc1`, the growth was 97.5%.
To `COc1cc(/C=N/NC(=O)c2ccc(-n3cc(-c4ccccc4)nn3)cc2)cc(OC)c1OC` belongs 101%; to `COc1c(O)cc2oc3cc(O)c(CC=C(C)C)c(O)c3c(=O)c2c1CC=C(C)C`, 65.9%.
Take `N=C(N)c1ccc(-c2ccc(-c3ccc(Cl)c(Cl)c3)s2)nc1`: the growth was -43.9% (active).
Take `O=C1c2ccccc2C(=O)c2c1oc1oc3c(c(=O)c21)c(=O)n(-c1ccccc1)c1ccccc31`: the growth is 7.05% (active).
Take `CC/C=C\CCC/C=C1/C(=O)C=C[C@@H]1C/C=C\CCCC(=O)O`: the growth is 10.9%.
For `COc1cc2c(cc1OC)C(=O)OC2`, the growth was 156%.
`O=C(CCc1nnc2sc(-c3cc(O)c(O)c(O)c3)nn12)c1nc2ccccc2[nH]1`: the growth was 100%.
As for `COc1cc(/C(C#N)=C/c2nc3c(N4CCOCC4)nc(Cl)nc3n2C)cc(OC)c1OC`, the growth is -29% (active).
To `CC1(C)C(=O)CC[C@]2(C)[C@H]3C(=O)C=C4[C@@H]5C[C@@](C)(C(=O)NCCNCCN)CC[C@]5(C)CC[C@@]4(C)[C@]3(C)CC[C@@H]12` belongs 90.1%; to `Cc1cc2c(c(C)c1Cl)C(=O)/C(=C/c1cccc([N+](=O)[O-])c1)O2`, 98.8%.
On to `O=S(=O)(NCCNc1cc(-c2cn(-c3ccccc3)nc2-c2cccc(O)c2)ccn1)c1ccccc1`, for which the growth is 33.9%.
`COc1cc2nc(Sc3sc(N)nc3C)n(-c3ccc(Oc4ccccc4)cc3)c(=O)c2cc1OC`: the growth was 78.9%.
With `CCN(CC)c1ccc(/C=N/NC(=O)CSc2nc3ccccc3c(=O)n2Cc2ccc(S(N)(=O)=O)cc2)c(O)c1`, the growth is -19.7% (active).
On to `Nc1ccccc1SC1CC(=O)N(c2ccc(Cl)c(Cl)c2)C1=O` (stereo not drawn), for which the growth is 139%.
The value for `CCOC(=O)c1sc(/N=C2\NC(=O)/C(=C/c3ccc(N4CCN(C)CC4)cc3)S2)nc1C` was 100%; that for `Cc1cccc2c(Nc3ccc(NS(C)(=O)=O)cc3)c3ccc([N+](=O)[O-])cc3nc12` was -27.2% (active); that for `O=c1[nH]cnc2c1ccn2C1OC(CO)C(O)C1O` (stereo not drawn) was 34%.
With `CCN(CC)CCCC(C)Nc1ccc2cc(OC)ccc2n1` (stereo not drawn), the growth was 126%.
On to `CS(=O)(=O)c1nccc(-c2c(-c3cccc(OCc4ccc(F)cc4)c3)nc3sccn23)n1`, for which the growth was 43.7%.
On to `COc1ccc(N(c2nc(-c3ccc([N+](=O)[O-])cc3)cs2)C(C)C)cc1`, for which the growth is 90.1%.
With `COc1ccc(-c2nc(Nc3nc4ccccc4[nH]3)nc(N)c2C#N)cc1`, the growth was 97.8%.
Consider `Cc1ccc(S(=O)(=O)NCC[C@@H]2C[C@H]2c2cc3ccccc3s2)cc1`, for which the growth was 112%.
Consider `CCCC(O)Cn1ncc(C(=O)OCC)c1NC(=O)NCc1cccc(C(F)(F)F)c1` (stereo not drawn), for which the growth was 71.2%.
In the case of `Brc1ccc([I+]c2ccc(Br)cc2)cc1`, the growth was -25.6% (active).
To `Cc1cnc(N)s1` belongs 97.7%; to `COC(=O)c1ccc2c(c1)n(Cc1ccc3ccccc3c1)c[n+]2Cc1ccc2ccccc2c1`, -18.8% (active); to `COc1ccccc1CNCCN1C(=O)c2ccc3c4c(ccc(c24)C1=O)C(=O)N(CCNCc1ccccc1OC)C3=O`, -71.8% (active).
As for `O=C1c2ccccc2Cc2cccc(Cl)c21`, the growth is 39.5%.
On to `C[C@H]1[C@H]2[C@H]3CC[C@@H]4[C@@]5(C)CC[C@H](O)C(C)(C)[C@@H]5CC[C@@]4(C)[C@]3(C)CC[C@]23CO[C@]1(C)[C@@H](C(=O)/C=C\c1cccnc1)C3`, for which the growth is 47.5%.
